Source: PubChem BioAssay
HepG2 tox: counter-screen for TGF-b inhibitors: cytotoxicity in HepG2 cells; hit rate 0.76% among 410,000; Potency, µM (doses to about 46.1 µM), inactives show top-dose activity change, negative = cytotoxicity, hits mostly cytotoxic; HepG2 CAGA-GFP viability, ATP luminescence, 18 h; AID 588856
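HepG2 CAGA-GFP cells (1000/well, DMEM with 1% FBS) received compound, then TGF-beta at 500 pg/mL final, and were incubated 18 hours at 37 degrees C. Viability was read by CellTiter-Glo luminescence. Media-only wells were set as complete cell-killing and DMSO as no toxicity.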
RORgamma inh: blocks mouse ROR gamma transcriptional activity; Potency, µM (titrated, usually from 53.6 µM), for the others: top-dose activity change, negative = inhibition, usual class: inhibitors; hit rate 5.4% among 310,000; Drosophila S2 Gal4-RORgamma UAS-luciferase reporter, 20 h; AID 2551; further: on the % scale 0 is the no-effect control and ±100 the full control effect; nearly all actives have a fitted effect of over 60% in size
Target sequence (P51450 whole entry, looked up, the tested form may be a part): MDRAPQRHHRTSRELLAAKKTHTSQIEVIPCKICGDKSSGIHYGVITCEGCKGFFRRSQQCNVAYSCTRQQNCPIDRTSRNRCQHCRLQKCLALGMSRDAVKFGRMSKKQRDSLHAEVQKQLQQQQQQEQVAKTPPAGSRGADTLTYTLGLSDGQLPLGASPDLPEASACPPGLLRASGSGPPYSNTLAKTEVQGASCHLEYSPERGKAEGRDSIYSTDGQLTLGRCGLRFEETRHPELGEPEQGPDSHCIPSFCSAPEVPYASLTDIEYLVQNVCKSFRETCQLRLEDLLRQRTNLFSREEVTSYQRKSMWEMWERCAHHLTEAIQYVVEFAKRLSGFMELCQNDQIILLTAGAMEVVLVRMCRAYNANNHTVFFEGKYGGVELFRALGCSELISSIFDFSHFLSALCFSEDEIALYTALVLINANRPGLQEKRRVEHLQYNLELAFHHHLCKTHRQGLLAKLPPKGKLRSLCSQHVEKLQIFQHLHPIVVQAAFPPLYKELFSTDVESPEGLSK
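Compounds are pin-transferred onto Drosophila Schneider cells expressing a copper-inducible Gal4–ROR gamma transactivation domain fusion. After 1 hr, copper sulfate is added to 700 uM final; luciferase is read 20 hr later.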
TGFb inhibitor: TGF-b pathway inhibition. HepG2 CAGA-GFP TGF-b/SMAD3 reporter, GFP fluorescence, 18 h; TGF-beta stimulated, 500 pg/mL final. Potency, µM (titrated, usually from 46.1 µM), without a hit: top-dose activity, negative = inhibition, usual class: inhibitors. hit rate 1.2% among 410,000; further: on the % scale 0 is the no-effect control and ±100 the full control effect; nearly all actives have a fitted effect of over 65% in size
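TGF-beta reporter screen: HEPG2 CAGA-GFP, 1% FBS, 500 pg/mL TGF-beta final, 18 h; per-cell GFP summed per well; curves fitted and categorized by class.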
ATXN2 expr inh: inhibitors of ATXN2 expression; AID 1745845; hit rate 0.72% among 360,000; Potency, µM (highest dose often 57 µM), for the others: at the highest dose activity change, negative = inhibition, hits mostly inhibitors; HEK-293 ATXN2-luciferase reporter, luminescence, 24 h; further: on the % scale 0 is the no-effect control and ±100 the full control effect; nearly all actives have a fitted effect of over 55% in size
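qHTS (up to 57 uM final) was run with 24 h compound exposure of reporter cells at 37 °C. Each well was multiplexed: SteadyGlo luminescence measured ATXN2-luciferase expression after a fluorogenic Gly-Phe-AFC viability readout (25 uM final).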
Gal4-VP16 FLuc: inhibits Gal4-VP16 luciferase reporter, ROR gamma counter-screen; hit rate 3.5% among 310,000; Drosophila S2 Gal4-VP16 UAS-luciferase, luminescence, 20 h; Potency, µM (series often up to 53.6 µM), without a hit: top-dose activity, negative = inhibition, actives largely listed as inhibitors; AID 2546;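 further: Gal4-VP16 expression switched on by copper sulfate through the metallothionein promoter; on the % scale 0 is the no-effect control and ±100 the full control effect; nearly all actives have a fitted effect of over 50% in size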
S2 tox: reduces viability in counter-screen for ATXN expression inhibitors; S2 cells (HEK-293 line with an ATXN2-luciferase reporter) viability, CellTiter-Fluor protease fluorescence, 24 h; Potency, µM (doses to about 56.7 µM), usual class: cytotoxic; hit rate 0.49% among 400,000; AID 651635; further: nearly all actives have a fitted effect of over 40% in size
* marks the source's active call; other numbers are inactive results; i = inactive; ? = inconclusive; . = no result shown; [ ] = dose if it differs, or a comment. This is a sample that favours compounds with a hit; in the whole collection about 6.3% have one here. The call rests on the fitted dose curve; in most records, active means well fitted curve in the direction sought with a large enough effect; inconclusive means small, poorly fitted or top-dose-only effect, or another doubt; inactive means no such curve, though single readings can be large; an effect the other way counts as inactive or inconclusive. Potency means the concentration at half of the fitted maximal effect.

SMILES	HepG2 tox	RORgamma inh	TGFb inhibitor	ATXN2 expr inh	Gal4-VP16 FLuc	S2 tox
CC1(C)CC(=S)Nc2ccccc2S1	-15%	2.8µM*	25%	5%	5µM*	i
CC(C)c1cc(Cn2c3ccccc3c(=O)n2C(C)C)on1	-68%	.	4%	-8%	.	i
C=CCC(C)(O)c1cccc(Br)c1 (configuration not stated)	.	13%	.	.	-10%	.
O=C1/C(=C/c2cccnc2)SC(=S)N1c1ccc(F)cc1	-13%	11µM*	-3%	3%	-11%	i
CC(=O)Nc1cccc(NC(=O)CSc2cn(CC(=O)N(C(C)C)C(C)C)c3ccccc23)c1	0%	.	?	.	.	.
COC(=O)C1=C(C(=O)OC)[C@@H]2N(C)c3ccccc3[C@@]23C[C@@H](C(=O)OC)N(C(=O)c2cccs2)C3=N1	-33%	19%	1%	-38%	-11%	i
CCc1nc2c(OCCC3CCCCC3)cccn2c1N(C)C(=O)c1ccc(C)cc1	20µM*	.	?	?	.	?
COc1ccc(NC(=O)C2CCN(S(=O)(=O)c3ccc4c(c3)NC(=O)C(C)S4)CC2)cc1 (configuration not stated)	-11%	?	?	-32%	?	i
Cc1ccc(S(=O)(=O)n2nc(C)cc2C)cc1	-18%	-5%	-8%	6%	6%	i
Cn1cccc1/C=N/NC(=O)c1cccc(OC(F)(F)C(F)F)c1	3%	10µM*	25%	13%	?	i
Cc1ccc(C(C)NC(=S)NC2CCCCC2)cc1C (configuration not stated)	.	2.5µM*	.	.	4µM*	.
C[C@H]1CN([C@@H](C)CO)C(=O)c2cc(Br)cnc2O[C@@H]1CN(C)S(=O)(=O)c1ccccc1	-12%	.	-3%	-1%	.	i
Cc1ccc(-c2nn3c(=O)cc(CN4CCN(C(=O)c5ccc(C(C)(C)C)cc5)CC4)nc3s2)cc1	4%	.	-4%	7%	.	i
COc1ccc(-c2n[nH]c(=S)n2/N=C/C=C\c2ccccc2OC)cc1	19%	3.5µM*	0%	-8%	?	i
CCN1CCN(C(=O)c2ccc3nc(-c4ccccc4)c(-c4ccccc4)nc3c2)CC1	4%	1%	1%	-2%	1%	i
COC(=O)C1=C(C)N(Cc2ccc(C)cc2)C(=O)/C1=C\c1cc(OC)c(OC)c(OC)c1	16µM*	9%	?	-11%	?	i
Cc1ccc(C(=O)Nc2ccc(S(=O)(=O)N3CCCC3)cc2)o1	5%	35%	0%	2%	19%	i
C[C@H](NCc1ccc(OCc2cccc(F)c2)cc1)C(N)=O	.	.	.	19µM*	.	.
Cc1nc2sccn2c1-c1csc(NCc2ccccc2)n1	-27%	?	?	6%	1µM*	i
NOCc1ccccc1	.	-11%	.	.	-12%	.
Nc1nnc(SC2CC(=O)N(c3ccccc3)C2=O)s1 (configuration not stated)	-11%	5µM*	2%	4%	10µM*	i
C=C1CC(Cn2cc(Br)c(=O)[nH]c2=O)(c2ccc(-c3ccccc3)cc2)OC1=O (configuration not stated)	7.1µM*	.	4.5µM*	28µM*	.	?
COc1ccc(NC(=O)COC(=O)C2CCCN2C(=O)OC(C)(C)C)cc1Cl (configuration not stated)	1%	.	1%	.	.	i
CCOc1ccccc1OCCCC(=O)Nc1nc2ccccc2[nH]1	0%	?	-31%	?	-11%	i
S=C(NCc1cccnc1)Nc1ccc(Cl)cc1	-10%	-10%	4%	-3%	2%	i
SMILES	HepG2 tox	RORgamma inh	TGFb inhibitor	ATXN2 expr inh	Gal4-VP16 FLuc	S2 tox
CCOc1ccc(/C=N/Nc2nc(=O)[nH]nc2C)cc1OC	-34%	13µM*	-1%	.	-1%	i
COCCNC(=S)NC12CC3CC(CC(C3)C1)C2	-21%	3.5µM*	-13%	-9%	4.5µM*	i
O=C(Cc1cccs1)NNC(=S)NC(=O)c1ccco1	-94%	7.9µM*	-15%	-10%[11.3 µM]	19%	i
Cc1ccccc1NC(=S)N1CCCC1	-5%	-33%	-27%	0%	-5%	i
Clc1cccc(Nc2nnc(-c3ccccc3)c3ccccc23)c1	-9%	-31%	8%	.	5%	.
COc1cccc(/C=N/N2C(=O)CSC2=S)c1O	-4%	4µM*	-19%	1%	4.5µM*	i
O=C(CCC(=O)NNC(=O)COc1ccccc1)NCc1ccccc1	13µM*	-2%	?	-3%	-6%	i
Cc1ccccc1NC(=O)CSc1nc(=O)n(CCN2CCOCC2)c2c1CCC2	-2%	.	-5%	.	.	.
O=C1COc2ccc(-c3csc(-c4ccc(F)cc4)n3)cc2N1	4%	.	13%	.	.	.
Cc1cc([N+](=O)[O-])nn1CC(=O)N1N=C(C(F)F)CC1(O)C(F)F (configuration not stated)	2%	-3%	-7%	1%	-18%	i
CS(=O)(=O)N1CCC[C@@]2(CCN(C(=O)Nc3ccccc3)C2)C1	.	-2%	.	.	-5%	.
O=C(Oc1ccc(Br)cc1C(=S)N1CCCCC1)c1cc([N+](=O)[O-])cc([N+](=O)[O-])c1	-18%	18µM*	?	-9%	-1%	i
O=[N+]([O-])c1ccc(NNS(=O)(=O)c2cc(Cl)ccc2Cl)nc1	1%	13µM*	1%	-16%	?	i
CCOCC(=O)Nc1nc2ccc(C)cc2s1	-43%	-39%	?	15%	-29%	i
Cc1cc(Cl)ccc1OCC(=O)N1CCC(c2nc3ccccc3s2)CC1	1%	.	?	-31%	.	?
CCN1C(=O)S/C(=C/c2ccc(Sc3nc4ccccc4[nH]3)o2)C1=O	-45%	5.6µM*	13µM*	?	3.2µM*	?
O=C(Nc1ccc2c(c1)CCC2)c1ccc(F)cc1	-32%	?	0%	90%	?	i
O=C(O)c1ccc(/C=C/c2ccc3cccc(O)c3n2)cc1	-4%	2.8µM*	0%	62%	0.56µM*	i
